Screens deposited in PubChem BioAssay by several laboratories.
Sampled rows, rich in hits. Any-hit rate of the full collection: about 7.8%.
PostGolgi ctrl = growth of the yeast control strain, post-Golgi counter-screen; inhibition, % at 10 µM; efflux-deficient yeast background strain, growth absorbance A615, 16 h; 5% of 98,000 active
sEH inhibitor = inhibitors of human soluble epoxide hydrolase; recombinant human sEH enzymatic activity assay; AID 707; 0.34% of 91,000 active; P34913; inhibition, % at 2 µM; in the data active = inhibition above about 80%
Target sequence (P34913 whole entry, looked up): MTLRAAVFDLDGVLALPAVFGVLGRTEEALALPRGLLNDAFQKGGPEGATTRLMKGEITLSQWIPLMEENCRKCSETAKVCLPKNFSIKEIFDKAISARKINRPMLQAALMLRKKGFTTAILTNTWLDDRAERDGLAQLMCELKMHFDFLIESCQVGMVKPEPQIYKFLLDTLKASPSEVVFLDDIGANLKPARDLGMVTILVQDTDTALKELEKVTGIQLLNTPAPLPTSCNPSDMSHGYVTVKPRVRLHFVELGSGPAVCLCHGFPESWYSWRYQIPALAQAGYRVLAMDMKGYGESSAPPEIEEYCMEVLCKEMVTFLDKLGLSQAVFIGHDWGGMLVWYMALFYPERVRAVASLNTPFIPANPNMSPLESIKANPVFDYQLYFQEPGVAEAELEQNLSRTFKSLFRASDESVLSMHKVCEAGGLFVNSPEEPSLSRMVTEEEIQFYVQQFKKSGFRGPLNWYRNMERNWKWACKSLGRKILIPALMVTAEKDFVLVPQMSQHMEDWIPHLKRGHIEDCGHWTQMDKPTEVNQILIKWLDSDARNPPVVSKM
PostGolgi yeast = growth inhibition of a yeast mutant, post-Golgi transport screen; inhibition, % at 10 µM; AID 739; 0.9% of 98,000 active; post-Golgi transport phenotypic cell assay;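 also: yeast cells grown in 1536-well plates; yeast grown about 18 h at 30C before absorbance read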
sEH activator = increases human soluble epoxide hydrolase activity. purified human sEH enzymatic activity, activator screen. activation, % at 2 µM. 0.04% of 91,000 active. AID 717; in the data active = activation above about 37%
Cav32 inh = human Cav3.2 channel inhibition, primary screen. Cav3.2-expressing cells, Fluo-4 calcium fluorescence FDSS; hits give low values. B-score at 10 µM. O95180. 4% of 100,000 active;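 active = single-dose well whose peak fluorescence ratio is a statistical outlier from its plate by either plate-standardised score or position-corrected B-score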
Active calls of the source: *; . = not tested or not shown. Rule as the data show it, unless noted: active = inhibition above about 30%; inactive = the rest.

SMILES	PostGolgi ctrl	sEH inhibitor	PostGolgi yeast	sEH activator	Cav32 inh
S=C1N(c2ccccc2)C(c2ccc(Cl)cc2)N2CCCN12 (stereo not given)	6	-15	-4	19	-4.8*
Cc1ccccc1-n1nnnc1SC1CCOC1=O (stereo not given)	35*	.	-2	.	0.76
CCOC(=O)c1nn(-c2ccccc2F)c(-c2ccccc2)c1C(=O)c1ccccc1	32*	-1	8	-2	-4.4*
CCc1nc(C)cn1S(=O)(=O)c1cc(Br)c(C)cc1OC	-1	8	12	-6	.
Cc1ccc(CSc2nc3ccccc3c(=O)n2Cc2ccco2)cc1	.	2	.	-2	-4.6*
CCCC(=O)Nc1cc(-c2nn(C)c(=O)c3ccccc23)ccc1N1CCCCC1	.	10	.	-5	.
O=C(Nc1ccc2c(c1)OCO2)C1CCN(S(=O)(=O)Cc2ccccc2)CC1	2	28	2	-27	-0.0028
C=C1c2ccccc2S(=O)(=O)N(Cc2ccccc2)C1COCc1ccccc1 (stereo not given)	.	.	.	.	-2.2
O=C(OC1C[C@@H]2CC3C[C@H](C1)N2CC3=O)c1c[nH]c2ccccc12 (stereo not given in full)	.	.	.	.	-1.4
Cc1cc(NC(=O)c2cncc(Br)c2)n(-c2ccccn2)n1	4	-4	5	5	.
CCCS(=O)(=O)N1CCCC(C(=O)NCCN(C)Cc2ccccc2)C1 (stereo not given)	9	-25	3	21	0.18
OC[C@@H](O)[C@@H](O[C@H]1O[C@H](CO)[C@@H](O)[C@H](O)[C@H]1O)[C@H](O)[C@@H](O)CO	.	.	.	.	0.32
CCOC1(OCC)N=C(N)C2(C#N)C(c3ccc(NC(C)=O)cc3)C12C#N (stereo not given)	17	-4	6	4	0.9
O=C(Cn1nnc(-c2ccncc2)n1)N1CCc2ccccc21	12	12	0	-9	0.62
CN1CCC(N(C)CC(=O)Nc2cccc(Oc3ccccc3)c2)CC1	21	9	-2	-11	-0.006
COc1ccc(C(=O)CSc2nnc(-c3cc4ccccc4cc3O)n2Cc2ccco2)cc1	56*	-10	-14	8	0.12
CCOC(=O)CNC(=O)c1sc(NC(=O)c2cccc(F)c2)nc1C	35*	21	-2	-22	0.37
CCCCn1nnc(NC(=O)Cc2ccc(Cl)cc2)n1	18	3	2	-1	-1.5
O=C(NC1CCCCC1)N1CCN(C(=O)c2ccco2)CC1	3	-4	3	3	-0.0068
CC(=O)NC1C(=O)N(C)c2ccc(Br)cc21 (stereo not given)	-3	2	-4	1	1.1
Cc1cc(C)cc(N(C(=O)Cc2cccs2)C(C(=O)NC2CCCCC2)c2ccccn2)c1 (stereo not given)	9	0	-8	3	-5.3*
Clc1ccc(-c2noc(CCCOc3ccccc3)n2)cc1	8	6	0	-4	0.33
Cc1ccc(COc2ccc(Br)cc2/C=N/O)cc1	44*	11	19	-9	0.082
Cc1cc(C)cc(NC(=O)c2ccc(CSc3nnc(C)s3)cc2)c1	-4	1	-4	-2	-11*
Cn1c(CSc2nc3ccccc3s2)n[nH]c1=S	4	7	-7	-9	1.3
SMILES	PostGolgi ctrl	sEH inhibitor	PostGolgi yeast	sEH activator	Cav32 inh
CCOc1cccc(N(C(=O)Cc2cccs2)C(C(=O)NC2CCCCC2)c2cccn2C)c1 (stereo not given)	.	2	.	-2	-4.1*
CCOc1ccc2oc(=O)cc(C)c2c1	36*	-6	4	4	-0.028
O=C(NC(Cc1c[nH]c2ccccc12)C(=O)O)c1ccco1 (stereo not given)	30*	-16	-8	17	0.24
O=C(c1ccccc1)c1nc[nH]c1C(=O)Nc1ccccc1	15	21	-3	-20	0.013
Cn1c(Oc2ccc3c(c2)OCO3)nc2c1c(=O)n(Cc1ccccc1)c(=O)n2C	31*	.	5	.	0.6
COc1ccc(-c2ccc3oc(-c4ccsc4)cc3c2)cc1	.	.	.	.	-0.0096
COc1ccccc1-c1cc2nc(C)c(CCC(=O)NC(C)CCc3ccco3)c(C)n2n1 (stereo not given)	37*	6	2	-8	-1.4
O=[N+]([O-])c1ccc(C2CCCC/C2=N\OCc2cccc(F)c2)c([N+](=O)[O-])c1 (stereo not given)	10	-16	1	19	.
CCOc1ncccc1C(=O)OCC(=O)c1cc(C)n(Cc2ccco2)c1C	8	8	-2	-8	-4.9*
Cc1cc(C)n(-c2nc3c(c(=O)n(C)c(=O)n3C)n2CC(O)COc2ccccc2C)n1 (stereo not given)	.	-3	.	3	.
